# In paper PMC7862700, “An all-to-all approach to the identification of sequence-specific readers for epigenetic DNA modifications on cytosine”:
# Legend:
# Test in all cases: DAPPL (digital affinity profiling via proximity ligation, sequencing); 10 mM Tris-HCl pH 7.5, 50 mM NaCl, 1 mM DTT, 4% glycerol, room temperature, 30 min; GST-TFs on glutathione beads, 16-mer random dsDNA library, 0.1% formaldehyde crosslink after washing; high values mean tight binding
# [1] = target: T1, FEV (Homo sapiens, UniProt Q99581 1-238); conditions: protein: recombinant; tags: N-terminal GST; dsDNA, one strand shown
# T1 sequence: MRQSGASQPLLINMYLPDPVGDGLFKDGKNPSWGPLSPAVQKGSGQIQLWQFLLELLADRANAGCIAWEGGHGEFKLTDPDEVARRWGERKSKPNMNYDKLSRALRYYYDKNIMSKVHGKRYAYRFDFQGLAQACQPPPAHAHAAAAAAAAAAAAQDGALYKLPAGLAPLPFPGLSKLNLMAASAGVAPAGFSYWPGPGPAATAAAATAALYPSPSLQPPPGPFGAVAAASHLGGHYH
# Procedure, shortened: (§1)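 Beads coated with glutathione captured GST-fused human transcription factors that had been expressed in yeast, and the factors were then given DNA barcodes and pooled with a tag-only sample. The pools were incubated with 200 nmole of a random double-stranded 16-mer DNA library in Tris/NaCl/DTT/glycerol buffer for 30 min at room temperature, washed, crosslinked with 0.1% formaldehyde and proximity-ligated with BsaI/T4 ligase at 37 °C for 1 h. PCR amplification and Illumina NextSeq500 sequencing came last. Binding signal is each hexamer's read frequency for a factor divided by its frequency for the tag-only sample.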
# [2] = target: ETV5 (Homo sapiens, UniProt P41161 1-510); conditions: protein: recombinant; tags: N-terminal GST; dsDNA, one strand shown
# Procedure, shortened: as §1
# [3] = target: HSF1 (Homo sapiens, UniProt Q00613 1-529); conditions: protein: recombinant; tags: N-terminal GST; chain copies: 3; dsDNA, one strand shown
# Procedure, shortened: as §1
# [4] = target: T2, SPIC (Homo sapiens, UniProt Q8N5J4 1-248); conditions: protein: recombinant; tags: N-terminal GST; dsDNA, one strand shown
# T2 sequence: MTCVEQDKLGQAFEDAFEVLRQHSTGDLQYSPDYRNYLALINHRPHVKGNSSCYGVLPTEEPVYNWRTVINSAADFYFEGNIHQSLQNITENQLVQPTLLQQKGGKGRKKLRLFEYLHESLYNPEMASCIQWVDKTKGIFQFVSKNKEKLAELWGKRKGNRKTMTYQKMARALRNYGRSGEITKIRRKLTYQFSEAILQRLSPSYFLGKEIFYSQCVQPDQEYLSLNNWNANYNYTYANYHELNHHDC
# Procedure, shortened: as §1
# [5] = target: ELF4 (Homo sapiens, UniProt Q99607 1-663); conditions: protein: recombinant; tags: N-terminal GST; dsDNA, one strand shown
# Procedure, shortened: as §1
# [6] = target: T3, ELK4 (Homo sapiens, UniProt P28324-2 1-405); conditions: protein: recombinant; tags: N-terminal GST; dsDNA, one strand shown
# T3 sequence: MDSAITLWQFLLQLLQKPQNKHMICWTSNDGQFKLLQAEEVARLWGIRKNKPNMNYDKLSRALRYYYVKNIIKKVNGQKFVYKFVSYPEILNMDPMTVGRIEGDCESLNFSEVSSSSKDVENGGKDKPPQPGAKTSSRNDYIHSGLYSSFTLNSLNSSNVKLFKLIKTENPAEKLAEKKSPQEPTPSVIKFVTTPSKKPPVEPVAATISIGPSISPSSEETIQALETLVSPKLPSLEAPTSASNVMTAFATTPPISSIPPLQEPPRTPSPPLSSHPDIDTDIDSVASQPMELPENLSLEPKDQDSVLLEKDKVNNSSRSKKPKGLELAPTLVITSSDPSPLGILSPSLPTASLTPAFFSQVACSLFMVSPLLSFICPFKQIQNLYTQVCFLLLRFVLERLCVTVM
# Procedure, shortened: as §1
# [7] = target: T4, ETV2 (Homo sapiens, UniProt O00321 1-342); conditions: protein: recombinant; tags: N-terminal GST; dsDNA, one strand shown
# T4 sequence: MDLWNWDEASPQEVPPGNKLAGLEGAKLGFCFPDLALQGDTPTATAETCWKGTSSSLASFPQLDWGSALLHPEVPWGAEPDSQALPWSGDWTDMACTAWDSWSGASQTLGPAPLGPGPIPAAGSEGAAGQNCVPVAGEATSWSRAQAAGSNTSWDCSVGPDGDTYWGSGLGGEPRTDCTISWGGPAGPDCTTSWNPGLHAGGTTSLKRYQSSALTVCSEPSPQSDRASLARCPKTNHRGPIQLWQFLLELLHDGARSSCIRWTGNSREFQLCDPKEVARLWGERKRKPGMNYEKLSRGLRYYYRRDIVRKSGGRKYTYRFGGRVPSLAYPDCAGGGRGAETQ
# Procedure, shortened: as §1
# [8] = target: T5, ELF3 (Homo sapiens, UniProt P78545 1-371); conditions: protein: recombinant; tags: N-terminal GST; dsDNA, one strand shown
# T5 sequence: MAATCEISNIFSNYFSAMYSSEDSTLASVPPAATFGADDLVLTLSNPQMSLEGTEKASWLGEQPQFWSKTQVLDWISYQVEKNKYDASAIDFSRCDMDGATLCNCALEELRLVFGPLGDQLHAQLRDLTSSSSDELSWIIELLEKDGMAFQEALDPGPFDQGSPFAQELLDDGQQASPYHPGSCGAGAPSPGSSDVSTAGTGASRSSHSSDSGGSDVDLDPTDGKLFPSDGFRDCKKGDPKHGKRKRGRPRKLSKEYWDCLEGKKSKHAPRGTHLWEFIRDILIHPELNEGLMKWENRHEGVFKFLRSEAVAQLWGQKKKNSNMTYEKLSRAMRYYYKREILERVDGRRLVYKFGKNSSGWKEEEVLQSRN
# Procedure, shortened: as §1
# [9] = target: CRX (Homo sapiens, UniProt O43186 1-299); conditions: protein: recombinant; tags: N-terminal GST; dsDNA, one strand shown
# Procedure, shortened: as §1
# [10] = target: ETV1 (Homo sapiens, UniProt P50549 1-477); conditions: protein: recombinant; tags: N-terminal GST; dsDNA, one strand shown
# Procedure, shortened: as §1
# [11] = target: T6, ERF (Homo sapiens, UniProt P50548 1-548); conditions: protein: recombinant; tags: N-terminal GST; dsDNA, one strand shown
# T6 sequence: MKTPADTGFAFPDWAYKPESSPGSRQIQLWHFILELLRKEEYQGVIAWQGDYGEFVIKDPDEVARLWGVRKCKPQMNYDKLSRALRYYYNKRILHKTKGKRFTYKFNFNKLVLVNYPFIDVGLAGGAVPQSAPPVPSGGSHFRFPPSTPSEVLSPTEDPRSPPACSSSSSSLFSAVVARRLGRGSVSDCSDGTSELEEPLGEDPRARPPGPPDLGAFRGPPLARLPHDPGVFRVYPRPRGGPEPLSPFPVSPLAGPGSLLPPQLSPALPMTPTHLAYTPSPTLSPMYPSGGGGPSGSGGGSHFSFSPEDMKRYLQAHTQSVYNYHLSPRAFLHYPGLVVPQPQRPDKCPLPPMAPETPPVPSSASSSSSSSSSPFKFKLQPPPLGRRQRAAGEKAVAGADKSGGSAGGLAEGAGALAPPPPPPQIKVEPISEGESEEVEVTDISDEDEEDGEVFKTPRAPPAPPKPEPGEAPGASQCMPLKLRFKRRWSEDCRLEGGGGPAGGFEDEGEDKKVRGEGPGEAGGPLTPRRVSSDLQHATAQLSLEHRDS
# Procedure, shortened: as §1
# [12] = target: T7, ETV3L (Homo sapiens, UniProt Q6ZN32 1-361); conditions: protein: recombinant; tags: N-terminal GST; dsDNA, one strand shown
# T7 sequence: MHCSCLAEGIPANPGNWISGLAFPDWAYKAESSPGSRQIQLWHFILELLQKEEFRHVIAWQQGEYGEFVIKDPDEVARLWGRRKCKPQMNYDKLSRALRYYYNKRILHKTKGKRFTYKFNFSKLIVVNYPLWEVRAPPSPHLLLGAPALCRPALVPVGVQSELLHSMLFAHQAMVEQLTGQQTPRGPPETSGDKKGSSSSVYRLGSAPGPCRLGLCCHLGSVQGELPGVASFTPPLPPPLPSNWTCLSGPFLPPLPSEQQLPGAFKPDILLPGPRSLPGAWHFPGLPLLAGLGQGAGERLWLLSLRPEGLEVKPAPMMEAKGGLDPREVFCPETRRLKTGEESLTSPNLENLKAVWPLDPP
# Procedure, shortened: as §1
# [13] = target: T8, ETS2 (Homo sapiens, UniProt P15036 1-469); conditions: protein: recombinant; tags: N-terminal GST; dsDNA, one strand shown
# T8 sequence: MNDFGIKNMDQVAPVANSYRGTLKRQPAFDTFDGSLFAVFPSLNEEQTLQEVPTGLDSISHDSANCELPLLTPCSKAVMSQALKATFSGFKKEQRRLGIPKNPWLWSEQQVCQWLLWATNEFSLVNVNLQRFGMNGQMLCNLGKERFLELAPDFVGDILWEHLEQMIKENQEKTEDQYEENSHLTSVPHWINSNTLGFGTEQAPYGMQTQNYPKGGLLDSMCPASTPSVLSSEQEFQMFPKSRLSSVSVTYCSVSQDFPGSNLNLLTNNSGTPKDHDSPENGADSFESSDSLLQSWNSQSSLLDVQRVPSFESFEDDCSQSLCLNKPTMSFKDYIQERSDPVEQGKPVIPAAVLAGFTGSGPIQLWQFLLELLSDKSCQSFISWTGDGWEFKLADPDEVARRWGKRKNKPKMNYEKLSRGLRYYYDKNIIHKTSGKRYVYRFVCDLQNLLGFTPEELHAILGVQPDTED
# Procedure, shortened: as §1
# [14] = target: T9, SPDEF (Homo sapiens, UniProt O95238 1-335); conditions: protein: recombinant; tags: N-terminal GST; dsDNA, one strand shown
# T9 sequence: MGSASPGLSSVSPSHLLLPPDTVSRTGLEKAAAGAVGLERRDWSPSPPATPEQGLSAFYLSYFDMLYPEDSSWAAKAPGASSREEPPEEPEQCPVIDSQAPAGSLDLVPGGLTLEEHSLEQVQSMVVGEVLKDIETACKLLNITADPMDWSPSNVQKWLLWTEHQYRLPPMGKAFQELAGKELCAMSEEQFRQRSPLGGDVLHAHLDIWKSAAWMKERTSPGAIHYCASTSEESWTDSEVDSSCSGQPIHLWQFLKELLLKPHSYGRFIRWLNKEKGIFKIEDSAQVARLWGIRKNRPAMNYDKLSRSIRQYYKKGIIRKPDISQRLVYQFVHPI
# Procedure, shortened: as §1
# [15] = target: T10, ETV7 (Homo sapiens, UniProt Q9Y603 1-341); conditions: protein: recombinant; tags: N-terminal GST; dsDNA, one strand shown
# T10 sequence: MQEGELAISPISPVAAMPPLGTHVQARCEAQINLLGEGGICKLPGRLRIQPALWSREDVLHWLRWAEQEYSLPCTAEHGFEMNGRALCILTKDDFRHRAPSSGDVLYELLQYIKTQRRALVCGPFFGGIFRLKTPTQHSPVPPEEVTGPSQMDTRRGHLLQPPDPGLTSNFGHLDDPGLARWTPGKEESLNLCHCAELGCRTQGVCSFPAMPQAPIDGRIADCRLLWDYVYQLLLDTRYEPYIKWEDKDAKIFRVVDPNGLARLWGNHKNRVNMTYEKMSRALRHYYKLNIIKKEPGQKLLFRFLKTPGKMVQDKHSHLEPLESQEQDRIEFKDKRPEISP
# Procedure, shortened: as §1
# [16] = target: T11, ELF5 (Homo sapiens, UniProt Q9UKW6-2 1-255); conditions: protein: recombinant; tags: N-terminal GST; dsDNA, one strand shown
# T11 sequence: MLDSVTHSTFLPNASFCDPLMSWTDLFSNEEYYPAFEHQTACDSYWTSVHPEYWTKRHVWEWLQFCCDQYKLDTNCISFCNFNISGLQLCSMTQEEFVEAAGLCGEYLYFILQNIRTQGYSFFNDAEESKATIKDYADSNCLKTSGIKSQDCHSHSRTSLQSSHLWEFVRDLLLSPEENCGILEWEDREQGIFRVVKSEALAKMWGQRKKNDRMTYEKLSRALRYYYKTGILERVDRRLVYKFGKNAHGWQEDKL
# Procedure, shortened: as §1
# [17] = target: T12, ETV3 (Homo sapiens, UniProt P41162-2 1-143); conditions: protein: recombinant; tags: N-terminal GST; dsDNA, one strand shown
# T12 sequence: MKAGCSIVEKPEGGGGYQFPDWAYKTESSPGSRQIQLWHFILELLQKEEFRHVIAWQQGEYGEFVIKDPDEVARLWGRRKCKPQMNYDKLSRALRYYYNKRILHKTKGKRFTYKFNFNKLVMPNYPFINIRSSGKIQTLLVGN
# Procedure, shortened: as §1
# [18] = target: ETV6 (Homo sapiens, UniProt P41212 1-452); conditions: protein: recombinant; tags: N-terminal GST; dsDNA, one strand shown
# Procedure, shortened: as §1
# Sequence of ETV6 (P41212 whole entry): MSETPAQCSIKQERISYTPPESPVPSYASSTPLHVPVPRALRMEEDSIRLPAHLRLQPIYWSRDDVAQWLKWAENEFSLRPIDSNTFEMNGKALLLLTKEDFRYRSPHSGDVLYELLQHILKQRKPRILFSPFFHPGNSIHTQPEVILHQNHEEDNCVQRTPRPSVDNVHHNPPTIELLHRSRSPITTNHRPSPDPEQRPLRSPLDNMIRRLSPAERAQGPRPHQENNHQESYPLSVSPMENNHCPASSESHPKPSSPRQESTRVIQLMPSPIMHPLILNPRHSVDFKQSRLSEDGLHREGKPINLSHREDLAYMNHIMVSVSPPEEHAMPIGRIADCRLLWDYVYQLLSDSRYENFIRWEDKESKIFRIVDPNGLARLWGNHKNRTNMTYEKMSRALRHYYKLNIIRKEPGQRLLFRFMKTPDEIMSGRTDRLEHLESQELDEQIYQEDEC
# Sequence of ETV1 (P50549 whole entry): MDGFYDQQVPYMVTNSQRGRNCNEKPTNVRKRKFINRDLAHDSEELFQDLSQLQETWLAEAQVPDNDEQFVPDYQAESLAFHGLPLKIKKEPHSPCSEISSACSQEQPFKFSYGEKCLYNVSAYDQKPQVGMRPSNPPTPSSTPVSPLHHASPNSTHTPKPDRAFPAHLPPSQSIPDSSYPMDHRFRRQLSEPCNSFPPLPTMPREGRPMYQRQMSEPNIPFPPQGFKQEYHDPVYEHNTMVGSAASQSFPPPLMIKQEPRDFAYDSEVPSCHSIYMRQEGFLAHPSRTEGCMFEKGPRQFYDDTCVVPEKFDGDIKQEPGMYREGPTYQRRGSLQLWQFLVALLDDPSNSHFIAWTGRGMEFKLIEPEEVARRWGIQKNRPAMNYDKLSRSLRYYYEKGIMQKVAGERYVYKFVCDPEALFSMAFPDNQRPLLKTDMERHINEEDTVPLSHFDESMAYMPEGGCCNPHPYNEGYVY
# Sequence of HSF1 (Q00613 whole entry): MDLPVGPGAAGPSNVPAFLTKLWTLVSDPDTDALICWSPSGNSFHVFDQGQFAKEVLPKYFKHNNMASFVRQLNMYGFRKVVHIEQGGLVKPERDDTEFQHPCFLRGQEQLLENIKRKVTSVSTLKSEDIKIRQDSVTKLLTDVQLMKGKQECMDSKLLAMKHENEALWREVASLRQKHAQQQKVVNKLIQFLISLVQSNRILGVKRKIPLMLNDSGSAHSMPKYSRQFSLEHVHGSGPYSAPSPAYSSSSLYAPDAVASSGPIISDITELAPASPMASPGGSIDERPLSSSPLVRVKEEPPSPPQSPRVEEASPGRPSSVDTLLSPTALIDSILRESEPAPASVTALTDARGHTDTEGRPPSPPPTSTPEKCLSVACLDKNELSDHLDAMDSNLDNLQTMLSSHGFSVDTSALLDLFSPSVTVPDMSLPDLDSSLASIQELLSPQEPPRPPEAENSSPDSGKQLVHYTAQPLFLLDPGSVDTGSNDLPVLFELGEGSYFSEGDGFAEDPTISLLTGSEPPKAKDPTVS
# Sequence of CRX (O43186 whole entry): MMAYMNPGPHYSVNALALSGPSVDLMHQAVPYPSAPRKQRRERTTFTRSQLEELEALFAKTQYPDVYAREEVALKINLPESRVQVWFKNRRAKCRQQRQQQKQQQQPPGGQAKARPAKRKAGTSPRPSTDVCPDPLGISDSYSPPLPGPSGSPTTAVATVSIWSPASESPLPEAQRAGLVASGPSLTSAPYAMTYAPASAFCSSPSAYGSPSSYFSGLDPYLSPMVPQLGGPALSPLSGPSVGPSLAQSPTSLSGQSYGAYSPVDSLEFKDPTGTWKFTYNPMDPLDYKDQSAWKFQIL
# Sequence of ELF4 (Q99607 whole entry): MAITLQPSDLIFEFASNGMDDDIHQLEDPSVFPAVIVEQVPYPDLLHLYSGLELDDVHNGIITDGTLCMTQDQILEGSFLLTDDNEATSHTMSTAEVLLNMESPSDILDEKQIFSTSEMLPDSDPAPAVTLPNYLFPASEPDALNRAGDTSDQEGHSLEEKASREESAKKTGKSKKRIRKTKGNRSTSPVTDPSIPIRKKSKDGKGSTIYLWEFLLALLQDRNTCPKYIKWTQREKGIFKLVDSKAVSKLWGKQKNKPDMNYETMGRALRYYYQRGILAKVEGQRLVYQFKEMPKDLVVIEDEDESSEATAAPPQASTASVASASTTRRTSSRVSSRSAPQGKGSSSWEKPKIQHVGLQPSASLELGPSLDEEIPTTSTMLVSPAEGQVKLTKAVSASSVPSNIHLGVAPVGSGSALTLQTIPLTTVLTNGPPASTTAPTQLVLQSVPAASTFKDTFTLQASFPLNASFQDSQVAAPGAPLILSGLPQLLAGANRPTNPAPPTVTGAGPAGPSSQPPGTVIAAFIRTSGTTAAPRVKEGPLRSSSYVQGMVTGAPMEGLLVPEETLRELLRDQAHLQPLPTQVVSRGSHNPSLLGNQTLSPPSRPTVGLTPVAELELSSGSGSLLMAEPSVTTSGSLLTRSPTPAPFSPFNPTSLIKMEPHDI
# Sequence of ETV5 (P41161 whole entry): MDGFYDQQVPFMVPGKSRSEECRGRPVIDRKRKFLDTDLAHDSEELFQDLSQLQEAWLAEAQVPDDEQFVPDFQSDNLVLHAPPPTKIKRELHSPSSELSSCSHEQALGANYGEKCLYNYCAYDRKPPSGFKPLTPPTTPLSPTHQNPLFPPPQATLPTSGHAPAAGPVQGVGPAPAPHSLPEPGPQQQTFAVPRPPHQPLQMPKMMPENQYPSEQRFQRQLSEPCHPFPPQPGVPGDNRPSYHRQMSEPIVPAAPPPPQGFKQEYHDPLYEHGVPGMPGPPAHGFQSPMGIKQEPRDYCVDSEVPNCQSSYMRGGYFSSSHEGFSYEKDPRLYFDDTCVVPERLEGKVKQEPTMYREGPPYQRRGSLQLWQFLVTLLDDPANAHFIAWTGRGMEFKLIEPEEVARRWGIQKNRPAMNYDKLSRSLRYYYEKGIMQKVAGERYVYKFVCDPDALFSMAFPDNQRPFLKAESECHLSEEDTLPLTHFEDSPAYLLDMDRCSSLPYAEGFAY
sequence,measurement,setting,value
ACCCGC,binding signal,[1],"1.24 fold enrichment (6-mer frequency, TF over GST control)"
same,binding signal,[2],"1.24 fold enrichment (6-mer frequency, TF over GST control)"
same,binding signal,[3],"1.13 fold enrichment (6-mer frequency, TF over GST control)"
same,binding signal,[4],"1.16 fold enrichment (6-mer frequency, TF over GST control)"
same,binding signal,[5],"1.35 fold enrichment (6-mer frequency, TF over GST control)"
same,binding signal,[6],"1.39 fold enrichment (6-mer frequency, TF over GST control)"
same,binding signal,[7],"1.24 fold enrichment (6-mer frequency, TF over GST control)"
same,binding signal,[8],"1.15 fold enrichment (6-mer frequency, TF over GST control)"
same,binding signal,[9],"1.1 fold enrichment (6-mer frequency, TF over GST control)"
same,binding signal,[10],"1.27 fold enrichment (6-mer frequency, TF over GST control)"
same,binding signal,[11],"1.27 fold enrichment (6-mer frequency, TF over GST control)"
same,binding signal,[12],"1.34 fold enrichment (6-mer frequency, TF over GST control)"
same,binding signal,[13],"1.15 fold enrichment (6-mer frequency, TF over GST control)"
same,binding signal,[14],"1.16 fold enrichment (6-mer frequency, TF over GST control)"
same,binding signal,[15],"1.18 fold enrichment (6-mer frequency, TF over GST control)"
same,binding signal,[16],"1.25 fold enrichment (6-mer frequency, TF over GST control)"
same,binding signal,[17],"1.28 fold enrichment (6-mer frequency, TF over GST control)"
same,binding signal,[18],"1.32 fold enrichment (6-mer frequency, TF over GST control)"
